In PubChem BioAssay AID624305 (National Center for Advancing Translational Sciences (NCATS), 2012):
Inconclusive results are not listed. Values without a mark were called inactive. Active and inactive are the calls of the source. Calls come from the whole dose curve; as a rule, active = well fitted activation curve with a large enough effect; inconclusive = small, poorly fitted or top-dose-only effect; inactive = no such curve, though single readings can be large or run the other way.

Test: qHTS assay for re-activators of p53 using a Luc reporter: Hit Validation; note: nearly all actives have a fitted effect of over 75% in size; for activation: 0% is about no effect
Details: p53-responsive luciferase reporter cells, luminescence, H1299 line expressing heat-sensitive Ala138Val p53; series mostly up to 46.1 µM; activation: at the top concentration
Method in brief: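 H1299 (p53-null) cells stably carrying p53-A138V and a BP100-luciferase reporter, 1000 cells/well, treated 24 h at 37 deg C. Compounds at several concentrations, 1:5 dilution; nocodazole control; luminescence read after 10 min with detection reagent.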
Potency is the fitted concentration of half-maximal effect.

| Compound | Potency | activation |
| --- | --- | --- |
| CCc1ccc2oc(-c3ccc(N)cc3)nc2c1 | 92 nM (active) | – |
| CN(C(=O)NC(=O)C1=C(N2CCOCC2)/C(=C/c2ccccc2)CC1)S(C)(=O)=O | – | 32.3% |
| COc1ccc(NC(=O)/C(Cl)=C(/Cl)S(=O)(=O)Cc2ccc(C)cc2)cn1 | – | -94.3% |
| Cc1ccnc(NC(=O)c2sc3cc(Cl)ccc3c2Cl)c1 | 2910 nM (active) | – |
| O=C(NCCN1CCCCC1)Nc1cccc(C(F)(F)F)c1 | – | -0.521% |
| Cc1ccc2cc(C#N)c(NCc3ccco3)nc2c1 | – | -78.1% |
| COc1cc(/C=N/Nc2nc3ccccc3s2)ccc1OC(=O)c1ccccc1F | 1460 nM (active) | – |
| COC(=O)c1ccc(-c2nc(-c3cccs3)no2)cc1 | 146 nM (active) | – |
| O=C(NNC(=S)NC1CCCCC1)c1cccs1 | – | 0% |
| Cc1ccc2cc3cc(C(=O)N4CCCCCC4)oc3nc2c1 | 10300 nM (active) | – |
| CCCCn1c(/C=N/Nc2nc3ccccc3[nH]2)nc2ccccc21 | 23100 nM (active) | – |
| Cc1ccc(C(=O)OCC(=O)NCC2COc3ccccc3O2)cc1 (stereo not drawn) | – | 41.1% |
| O=C(N/N=C/c1cccs1)c1n[nH]c2c1CCC2 | 517 nM (active) | – |
| COc1ccccc1NC(CC(=O)c1ccccc1)C(=O)OCC(=O)c1ccc(C)c(C)c1 (stereo not drawn) | 291 nM (active) | – |
| COc1ccc2cc(C3(C)NC(=O)N(CC(=O)Nc4c(C)n(C)n(-c5ccccc5)c4=O)C3=O)ccc2c1 (stereo not drawn) | – | -22.9% |
| Cc1ccc(C(=O)Nc2ccn(C)n2)cc1 | 8200 nM (active) | – |
| COc1ccc2oc(-c3cccc(NC(=O)CSc4ccc(Cl)cc4)c3)nc2c1 | – | -2.44% [at 9.22 µM] |
| C=CCOc1c(OC)cc(/C=N/Nc2cccc(C(=O)O)c2)c(Br)c1Br | 13000 nM (active) | – |
| C/C(=C\C(=O)c1ccccc1)Nc1ccc2c(c1)OCO2 | 2910 nM (active) | – |

| Compound | Potency | activation |
| --- | --- | --- |
| COc1ccccc1C(=O)CC(=O)c1ccccc1 | – | 2.08% |
| COc1ccccc1Oc1c(C)oc2c(CN(C)C)c(O)ccc2c1=O | – | -21.9% |
| COc1cccc(Oc2ccc(N)cn2)c1 | – | -17.7% |
| O=C1c2cccc3cc([N+](=O)[O-])cc(c23)C(=O)N1CCN1CCCC1 | – | 147% |
| CCN(CC)C(=O)CSC(=Nc1ccccc1F)NC#N | 14600 nM (active) | – |
| COc1cc(C(C)=O)ccc1Oc1ncnc2c1cnn2-c1ccc(F)cc1 | – | 9.9% |
| Cc1cc2nc(-c3ccc(SCC(=O)Nc4ccc(S(=O)(=O)NC5CC5)cc4)nc3)[nH]c2cc1C | 2310 nM (active) | – |
| CN1CCN(C(=O)CCCN2C(=O)/C(=C/c3ccc(Cl)cc3)SC2=S)CC1 | 9200 nM (active) | – |
| CCC(=O)Nc1ccc2oc(-c3cccc(C)c3)nc2c1 | 73.1 nM (active) | – |
| CC(C)CNC(=S)Nc1ccc(Oc2ccccc2)cc1 | – | -1.04% |
| CC(C)c1ccc(C(O)c2nc3ccccc3n2C)cc1 (stereo not drawn) | – | 19.8% |
| CCCCCNC(=O)N[C@H](C(=O)O)C(C)C | – | -15.6% |
| O=C(NCC1CCCO1)c1ccc(NC(=O)c2cccc([N+](=O)[O-])c2)cc1 (stereo not drawn) | – | 0% |
| COc1cccc(C(=O)c2sc(NC(C)C)nc2N)c1 | – | 25.6% [at 9.22 µM] |
| O=c1[nH]c(N/N=C/c2ccc(O)cc2)nc2ccccc12 | 4610 nM (active) | – |
| CC(OC(=O)c1cccc([N+](=O)[O-])c1)C(=O)N1CCc2ccccc21 (stereo not drawn) | – | 30.2% |
| O=C(NC(=S)NCCc1ccccc1)C1CCCCC1 | 23100 nM (active) | – |
| C=CCn1c(C)cc(C(=O)CSc2nc3ccccc3o2)c1C | 731 nM (active) | – |
| COc1cccc(-c2nc3cc(C)ccc3o2)c1 | 411 nM (active) | – |
